# A selection: hits, their analogues and other compounds. The true share with any hit is near 3.5%.
# MITF inh: MITF inhibitors, primary screen, biochemical, AlphaScreen, human. inhibition, % at 2.6 µM. 0.91% of 650,000 active. Microphthalmia-associated transcription factor (Homo sapiens), O75030. AlphaScreen MITF homodimerization, bead proximity signal; in the data active = inhibition above about 50%;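 note: 0% = vehicle wells with protein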
# FBW7 act: FBW7 E3 ligase activators, primary screen, biochemical, AlphaScreen, human. F-box/WD repeat-containing protein 7 (Homo sapiens), Q969H0. AlphaScreen FBW7–phospho-cyclin E peptide binding, activator screen. normalized activity (activation), % at 26.1 µM. 0.13% of 650,000 active. AID 1259310, 2017; in the data active = normalized activity above about 1.9%;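 note: purified mutant Fbw7 with reduced substrate affinity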
# GPR151 ag: activators of human GPR151, primary screen, cell-based, PathHunter beta-arrestin, luminescence | G-protein coupled receptor 151 (Homo sapiens), Q8TDV0 | activation, % at 11.2 µM | PathHunter beta-arrestin GPR151 cells | 1% of 650,000 active; in the data active = activation above about 4.9%;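 note: 0% = median of compound wells and 100% = cells with positive control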
# TEAD-YAP inh: TEAD-YAP interaction inhibition, primary screen, TEAD-YAP interaction inhibitor project, luminescence, HEK-TIYL cells; TEAD-Gal4/YAP UAS-luciferase luminescence; inhibition, % at 9.12 µM; 1.4% of 640,000 active; in the data active = inhibition above about 32%;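 note: 0% = median of test compound wells and 100% = reference inhibitor wells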
# GPR151 confirm: GPR151 activators, triplicate retest, confirmation, cell-based, PathHunter beta-arrestin, luminescence. shares compounds with GPR151 ag. GPR151 PathHunter beta-arrestin cells, 90 min; % of EA-reagent control over plate median. activation, % at 11.2 µM. 6,700 tested, under 10 active. AID 1508609, 2020;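 active = mean percent activation across replicates above the confirmation screen cutoff of 4.91%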
# GPR119 counter: GPR119 activators in beta-arrestin cells, counter-screen for GPR151 activator project, cell-based, PathHunter beta-arrestin, luminescence, triplicate. activation, % at 11.2 µM. shares compounds with GPR151 ag. 0.3% of 6,700 active. 90 min; 0 = compound-well median, 100 = enzyme-acceptor control;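 active = mean percent activation in the counterscreen above 29.09%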;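 note: counterscreen on off-target GPR119 to flag nonselective hits from the GPR151 activator screen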
# Target sequence (Q8TDV5 whole entry, looked up): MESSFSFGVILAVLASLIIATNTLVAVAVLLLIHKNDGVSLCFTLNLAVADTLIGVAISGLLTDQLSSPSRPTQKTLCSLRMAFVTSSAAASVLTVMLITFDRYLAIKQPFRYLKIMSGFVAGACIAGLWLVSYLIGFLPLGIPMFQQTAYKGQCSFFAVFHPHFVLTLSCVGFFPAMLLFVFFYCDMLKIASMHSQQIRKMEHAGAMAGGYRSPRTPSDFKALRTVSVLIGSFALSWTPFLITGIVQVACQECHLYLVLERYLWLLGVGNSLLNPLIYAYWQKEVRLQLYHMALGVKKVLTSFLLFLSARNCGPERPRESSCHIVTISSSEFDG
# Numbers without * were called inactive; · = no result given; ! = not active in a repeat.
SMILES,MITF inh,FBW7 act,GPR151 ag,TEAD-YAP inh,GPR151 confirm,GPR119 counter
COc1cc(NC(=O)c2c(C)cc3ccccn23)cc(OC)c1OC,18,0,7.3*,0,0,-2
CCOc1ccc(/C=C2/N=C(c3cncc(Br)c3)OC2=O)cc1,18,0,5.0*,4,0,-11
Cc1ccc(-n2cnn(CC(=O)O)c2=O)cc1,12,0,0,8,·,·
CCC(C)(C)NC(=O)CN(C(=O)CCC(=O)Nc1ccccn1)c1cc(C)cc(C)c1,15,0,-2,0,·,·
O=C(Nc1ccc2c(c1)N(C(=O)c1cccs1)CC2)c1ccccn1,-7,0,0,-17,·,·
Cc1noc(C)c1C(=O)OCC(=O)c1cc(C)n(-c2ccc3c(c2)OCCO3)c1C,1,0,-1,-5,·,·
Cc1ccnc(NC(=O)C2CC=CCC2C(=O)O)c1 (centres undefined),14,0,6.3*,-5,0,-4
Cc1ccccc1NC(=O)C1CCCN1C(=O)Nc1ccccc1 (centres undefined),15,0,-1,10,·,·
CCCN1CCN(C(=O)Cn2cc3c(n2)CCC(C)C3)CC1 (centres undefined),7,1,1,5,·,·
COc1ccc(OC)c(C2NC(=O)NC(C)=C2C(=O)OC(C)C)c1 (centres undefined),22,0,5.1*,-2,0,12
COc1cc(/C=C2\C(=N)N3N=CSC3=NC2=O)ccc1OCc1ccc([N+](=O)[O-])cc1,-13,0,1,-12,·,·
O=C(CNC(=O)c1cccs1)OCc1c(F)cccc1Cl,3,0,1,-1,·,·
O=C(NC(c1ccc(Cl)cc1)c1ccc2cccnc2c1O)C1CCCCC1 (centres undefined),12,1,-1,14,·,·
O=C(COC(=O)CCN1C(=O)c2cccc([N+](=O)[O-])c2C1=O)NCC(F)(F)F,3,1,6.0*,-4,0,4
CCOc1ccc(N=Cc2c(O)n(CC)c(=S)[nH]c2=O)cc1,-4,0,6.0*,0,0,-2
CCN(CCO)C(=O)CCN1C(=O)/C(=C\c2ccccc2Cl)SC1=S,3,0,-1,9,·,·
Cc1nn(CC(=O)NCC#N)c(C)c1[N+](=O)[O-],-3,0,5.0*,-4,0,-3
CCCCN(c1ccccc1)S(=O)(=O)c1cc(Br)cnc1N,-10,0,0,-1,·,·
COc1ccccc1CN[C@H]1C[C@H]2C(=O)N[C@@H](CC(C)C)C(=O)N2C1,-13,0,6.1*,-12,2,11
Cc1ccc(-c2cc(C(=O)NN)c3ccccc3n2)cc1,3,0,-2,-18,·,·
O=C(CN(Cc1ccccc1F)S(=O)(=O)c1ccc(Cl)cc1)NCCCO,5,0,6.0*,11,1,8
CCOc1ccc(Cl)cc1S(=O)(=O)NC(C)c1ccccc1 (centres undefined),-6,0,5.1*,-9,0,5
COc1ccc(CN[C@H]2C[C@H]3C(=O)N[C@H](CC(C)C)C(=O)N3C2)cc1,6,0,5.1*,-5,0,10
Cc1cc(NC2CCN(Cc3ccccc3)CC2)nc(-c2cccs2)n1,10,0,2,7,·,·
COc1cccc(S(=O)(=O)N2CCC(c3nc(-c4ccccc4)no3)CC2)c1,2,0,0,2,·,·
SMILES,MITF inh,FBW7 act,GPR151 ag,TEAD-YAP inh,GPR151 confirm,GPR119 counter
Cc1ccc(C(=O)N(C)c2ccccc2)cc1,12,0,5.0*,-4,-1,-5
COC(=O)C1=C(C)N(Cc2ccc(C)cc2)C(=O)/C1=C\c1cccs1,3,0,0,10,·,·
CC(C)CS(=O)(=O)Nc1ccc2c(c1)CCCN2S(=O)(=O)c1ccc(F)cc1,-4,0,5.2*,-10,0,-2
Cc1ccc(O)c(NC(=O)c2cnn3cc(Br)cnc23)c1,1,1,7.5*,2,1,4
Cc1cc(/C=N/n2cnnc2)c(C)n1-c1ccc(Cl)cc1Cl,2,0,5.3*,6,0,-1
O=C1N(C2Cc3ccccc3C2)C[C@@H]2C[C@@H](c3ccc4nsnc4c3)N3CCC[C@@]123,-5,1,9.4*,-27,1,-3
COC(=O)c1ccc(NC(=O)Cn2nc3n(C)c4ccccc4n3c(=O)c2=O)cc1,3,0,8.8*,-12,1,2
CC(=O)NC1C(Oc2cc(C)ccc2C)OC2COC(C)(C)OC2C1O (centres undefined),4,0,13*,-4,1,7
Nc1c(C(=O)c2ccccc2)sc2nc3c(c(-c4cccs4)c12)CCCC3,23,1,-2,-10,·,·
Cc1cc2c(cc3c(=O)n(CC(=O)NCCCN4CCCC(C)C4)nc(C)n32)s1 (centres undefined),8,0,7.7*,-1,0,-8
O=C(CN1CCN(Cc2ccccc2)CC1)NCC1COc2ccccc2O1 (centres undefined),-8,0,9.2*,4,0,-8
COc1cc(CN2CCN(c3ccccc3Cl)CC2)cc2c1OCO2,34,0,5.5*,8,1,11
COc1ccc2cc(S(=O)(=O)NC3CCCCC3)ccc2c1,6,0,5.2*,-2,0,11
O=[N+]([O-])c1cnc(Nc2ccccc2O)c([N+](=O)[O-])c1,10,0,-1,7,·,·
CCC1CCCCN1S(=O)(=O)c1ccc2c(c1)oc(=O)n2C (centres undefined),-4,0,2,-2,·,·
CC(C)(S)C(N)C(=O)O (centres undefined),1,0,5.1*!,-9,0,-9
O=C(Nc1cccnc1)c1ccc(Cl)c(Cl)c1,7,0,0,-17,·,·
Cc1ccc(OCc2ccc(C(=O)NNC(=S)NCC3CCCO3)o2)c([N+](=O)[O-])c1 (centres undefined),20,0,5.8*,3,1,-1
Cc1cc(C)n(Cc2cccc(C(=O)N/N=C/c3ccc(O)cc3O)c2)n1,22,-1,0,18,·,·
Clc1ccc(OCCN2CCOCC2)c(Br)c1,38,0,0,0,·,·
Cc1cc(-c2cn[nH]c2C2CCN(C(=O)c3ccncc3)CC2)on1,-10,0,0,5,·,·
CCOC(=O)N1CCN(C(=S)Nc2ccc(C)cc2)CC1,-2,1,6.0*!,-7,2,11
Cn1ccnc1CN1CCC(Oc2ccc(C(=O)NCc3ccncc3)cc2)CC1,-8,0,5.2*,6,0,1

# Screens from PubChem BioAssay.
